Reference: ChEMBL document CHEMBL4513216, “Probing the Open Global Health Chemical Diversity Library for Multistage-Active Starting Points for Next-Generation Antimalarials” (ACS Infect Dis, 2020)
Screen size: about 69,000 compounds; about 8,600 (12%) showed an effect of 50% or more. This is one part of a sample in which strong results are shown more often than they occur.

System: Plasmodium berghei
Experiment: Screen against P. berghei liver stage (PbLuc), transformed with Luciferase, at 10uM
Format: functional, HepG2
Settings: tested at 10 uM

SMILES | INHIBITION
CCc1nnc(CN(C)c2nccc(CCC(F)(F)F)n2)o1 | 59.3%
CCC(C)[C@H](NC(=O)c1ccc(F)cc1-n1cnnn1)C(=O)OC (stereo not given in full) | 51.3%
CC(C)c1cc(C(=O)N2CCCC(c3cc(=O)nc4n3CCC4)C2)no1 (stereo not given) | 18.4%
CCC(C)[C@H](NC(=O)c1cc(Br)ccc1-n1cnnn1)C(=O)OC (stereo not given in full) | 34.7%
Cc1nc[nH]c1CNC1CC(=O)N(CCc2cccc(Cl)c2)C1 (stereo not given) | 53.9%
CCCn1cc(CN2CCCC2c2cccc(-n3ccnc3)n2)cn1 (stereo not given) | 15.9%
CNc1cc(C2CCCNC2)nc(C)n1 (stereo not given) | 16.4875%
CCN(CCNC(=O)c1cccnc1OCCOC)C1CC1 | 34.7%
Cc1c(I)cccc1C(=O)NCC1(CO)CC1 | -4.86%
COCC(=O)N1CCC(O)(CN2CCN(c3ccccc3)CC2)C1 (stereo not given) | 39.7%
Cc1nc(CN2CCC3(C2)CN(Cc2ccco2)C3)cs1 | 56.6%
CC(C)n1ccc2cc(C(=O)Nc3nc[nH]n3)ccc21 | -22.4%
O=C(NCCN1CCOCC1)C1=NOC2(CCN(Cc3nccs3)C2)C1 (stereo not given) | 41.6%
COCCCNc1cc(C)nn2cnnc12 | 3.35%
Cc1noc(C)c1CN1CCn2cc(CN3CCCCC3)nc2C1 | -33.1%
CN(C)S(=O)(=O)N1CC[C@H]2OCC[C@@]2(COc2cccnc2)C1 | 33%
CC(C)c1nccn1C1CCCN(C(=O)c2cn3cccnc3n2)C1 (stereo not given) | 1.78%
COCCn1ccc2c(C(=O)Nc3nc4c(s3)CCC4)cccc21 | 79.2%
CNCc1cn(C2CCN(C(=O)NCc3ccco3)CC2)nn1 | 71.2%
CC(=O)N1CC[C@H]2OCC[C@@]2(C(=O)NCc2cnc(C)cn2)C1 | 42.1%
CCc1nc(CN(C)C2CCN(CCOc3ccccc3)C2)no1 (stereo not given) | -0.219%
O=C1COC2(CCN(C(=O)c3ccco3)CC2)CN1Cc1ccccn1 | 28.2%
CCNC(=O)N1CCC(n2ccc(C(F)(F)F)n2)CC1 | 40.6%
Cc1nc(CN2CCC3(CCN(Cc4cnn(C)c4)CC3)C2=O)cs1 | -22.1%
CC(Sc1nncn1C)C(=O)NCCCOc1ccc(F)cc1 (stereo not given) | 51.7%
CN1CCc2onc(Cn3cccc3)c2C1 | -7.24%
O=C(COc1coc(CN2CCOCC2)cc1=O)Nc1ccccc1F | -0.532%

SMILES | INHIBITION
CCc1nc(CCNC(=O)C2CC2)sc1C | 2.69%
COc1ccc(C(=O)C2CCCN(c3cc(C#N)ccn3)C2)cc1F (stereo not given) | 63%
CC(C)c1nc(CC(=O)Nc2cnccc2O)cs1 | 29.4%
O=C(Nc1cnn(Cc2ccc(Cl)cc2)c1)N1CCCC1CO (stereo not given) | -31.1%
CC(C)(C)c1ncc(C(=O)NCCNS(C)(=O)=O)s1 | -33.9%
Cc1cc(CN2CCN(C(=O)NCc3ccco3)CC2)no1 | 31.2%
CCC(Cn1ccnc1)n1cnc2scc(C)c2c1=O (stereo not given) | 14.9%
COc1ccc(C(=O)C2CCCN(Cc3ccncc3)C2)c(OC)c1 (stereo not given) | -3.1%
CN(C)c1nc(N)nc(CN2CCCC2c2ccsc2)n1 (stereo not given) | 25.5%
Cc1cccc(N2CCC(N3CCC4(CN(C)C(=O)O4)C3)CC2)c1C (stereo not given) | 64.4%
COCC1CN(C(=O)Nc2ccc(Cl)cc2Cl)CCO1 (stereo not given) | 6.85%
Cc1ccc(C2CCCCCN2Cc2cn(C)nc2C)s1 (stereo not given) | 27.6%
CCC(C(=O)NCCc1ccn(-c2ccccc2)n1)N1CCCC1=O (stereo not given) | -21%
Cc1nc(NCCC23CCCN2CCC3)cc(C2CCCNC2)n1 (stereo not given) | -59.5%
Cc1cnn(C2CN(CCOc3ccccc3C#N)C2)c1 | 58.8%
C[C@]1(O)CCN(Cc2ncccc2F)C[C@@H]1Oc1ccccc1 | -11.7%
Cc1nc(CN2CCN(c3ccc(Cl)cn3)CC2)no1 | -52.4%
CCS(=O)(=O)N1Cc2nccn2CC(Cn2cncn2)C1 (stereo not given) | 20.6%
Cc1cnn(CCNCc2ccc(OCc3ccccn3)cc2)c1 | 34.6%
CN(C)C(=O)C1CCN(Cc2csc(C(C)(C)C)n2)CC1 | 56.4%
CCc1cc(N(C)Cc2ccncn2)n2nccc2n1 | 10.4%
CCc1noc(CN2CCC(c3ccnn3CCO)CC2)n1 | -19.4%
O=C1Nc2ccccc2CNC12CCN(CC1CCCC1)CC2 | 30%
Cc1ccc(C(CNCc2cccn2C)N2CCOCC2)s1 (stereo not given) | 38%
Cc1ccc(C(CNCc2ccncc2)N2CCOCC2)s1 (stereo not given) | -33.2%
CCc1ncc(CNC2CC(=O)N(CCc3cccc(Cl)c3)C2)cn1 (stereo not given) | -11.5%
Cn1ccnc1-c1cccc(NC(=O)NCCCO)c1 | 10%

SMILES | INHIBITION
CCCOc1ccc2c(c1)OCC(C(=O)NC(C)Cn1ccnc1)=C2 (stereo not given) | 51%
CC(C)(C)c1cccc(OCC(=O)NS(=O)(=O)c2cccnc2)c1 | 0.1%
CC(c1ccccc1F)N(CC(N)=O)C1CC1 (stereo not given) | 72.1%
O=C(NCc1ncc[nH]1)c1c(F)cccc1I | 25.5%
O=C(Nc1ccc(Cn2cccn2)cc1)N1CCC(CO)CC1 | 57.8%
CNc1nc(C(=O)N2C[C@@H]3CC[C@H]2CN(S(C)(=O)=O)C3)cs1 | 7.1%
CCCS(=O)(=O)N1Cc2nccn2CC(Cn2cncn2)C1 (stereo not given) | -23.1%
Cc1cc(C)n(CCCNC(=O)C(C)NC(=O)CC2CCCCC2)n1 (stereo not given) | -7.98%
Cc1nc(CNC2CC(=O)N(CCc3cccc(Cl)c3)C2)c[nH]1 (stereo not given) | 43.4%
C=c1cc(C)oc1=C1NC(c2c(C)ncc3c2CCNC3)=NO1 | 49%
Cc1ncc(CNC2CC(=O)N(CCc3cccc(Cl)c3)C2)n1C (stereo not given) | 60.5%
Cn1ccc2ccc(C(=O)NC3CCOC(C)(C)C3)cc21 (stereo not given) | 11.7%
Cn1cc(CN2C[C@@H]3CCCO[C@@H]3[C@H](N3CCCC3=O)C2)cn1 | -3.51%
Cc1cncc(C(=O)N2CCO[C@H]3[C@H](OCCN(C)C)CC[C@@H]32)c1 | 14.5%
Cn1cc(N2CCN(c3ccc(C#N)c(Cl)c3)CC2=O)cn1 | -11.6%
O=C(NCC(O)c1ccoc1)Nc1cccs1 (stereo not given) | 19.8%
CC1CN(CC(=O)NCCc2ccccc2)CCN1c1nccs1 (stereo not given) | 33.7%
CCOC(=O)Cc1cs/c(=N/C(=O)COc2cnc(C)cc2O)[nH]1 | -1.45%
CN(C)[C@H]1CN(C(=O)CCc2cccc(F)c2)C[C@@H]1C1CC1 | 30.9%
O=C(N1CCCO1)[C@@]12CCO[C@@H]1CCN(C1CCCCC1)C2 | 13%
Cc1nc(C2CCN(c3ccccc3)CC2)no1 | 32.8%
Cc1ccc(OCCCNC(=O)C(C)Sc2nncn2C)cc1 (stereo not given) | 50.8%
CCC(C(=O)N1CCCSCC1)N1CCCC1=O (stereo not given) | 21.5%
COCCC1(C(=O)O)CCCN(Cc2cc3c(cc2Cl)OCO3)C1 (stereo not given) | 58.5%
COc1ccc(C(=O)C2CCCN(CCCn3cccn3)C2)c(OC)c1 (stereo not given) | 25.4%
O=C(c1ccc(CN2CCCCC2)cc1)N1Cc2cnn(CCO)c2C1 | 30.3%
